Common to all, as to assay: DAPPL (digital affinity profiling via proximity ligation, sequencing); 10 mM Tris-HCl pH 7.5, 50 mM NaCl, 1 mM DTT, 4% glycerol, room temperature, 30 min; GST-TFs on glutathione beads, 16-mer random dsDNA library, 0.1% formaldehyde crosslink after washing; high values mean tight binding
Common to all, as to conditions: protein: recombinant; tags: N-terminal GST; dsDNA, one strand shown

One test deals with T1, ELK1 (Homo sapiens, UniProt P19419 1-428).
T1 sequence: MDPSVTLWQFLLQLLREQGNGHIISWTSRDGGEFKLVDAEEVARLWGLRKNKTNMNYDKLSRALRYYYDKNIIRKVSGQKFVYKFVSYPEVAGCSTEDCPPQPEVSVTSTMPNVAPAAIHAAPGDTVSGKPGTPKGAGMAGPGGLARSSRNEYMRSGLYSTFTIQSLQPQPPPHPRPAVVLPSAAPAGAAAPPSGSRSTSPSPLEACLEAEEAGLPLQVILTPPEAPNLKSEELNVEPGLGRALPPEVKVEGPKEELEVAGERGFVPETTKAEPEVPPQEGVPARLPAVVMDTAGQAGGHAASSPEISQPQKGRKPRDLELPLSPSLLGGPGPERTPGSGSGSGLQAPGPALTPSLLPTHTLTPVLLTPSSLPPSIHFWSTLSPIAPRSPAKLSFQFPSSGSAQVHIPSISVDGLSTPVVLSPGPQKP
Summed up: (§1)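 Pools were built from human transcription factors expressed in yeast as GST fusions, captured on glutathione beads and DNA-barcoded, along with a tag-only sample. Incubation with 200 nmole of a 16-mer random double-stranded DNA library lasted 30 min at room temperature in Tris/NaCl/DTT/glycerol buffer, and was followed by washing, 0.1% formaldehyde crosslinking, proximity ligation, PCR amplification and Illumina NextSeq500 sequencing. Binding signal is the quotient of each hexamer's read frequency for a factor and its frequency for the tag-only sample.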

The target of the next test is T2, GABPA (Homo sapiens, UniProt Q06546 1-454).
T2 sequence: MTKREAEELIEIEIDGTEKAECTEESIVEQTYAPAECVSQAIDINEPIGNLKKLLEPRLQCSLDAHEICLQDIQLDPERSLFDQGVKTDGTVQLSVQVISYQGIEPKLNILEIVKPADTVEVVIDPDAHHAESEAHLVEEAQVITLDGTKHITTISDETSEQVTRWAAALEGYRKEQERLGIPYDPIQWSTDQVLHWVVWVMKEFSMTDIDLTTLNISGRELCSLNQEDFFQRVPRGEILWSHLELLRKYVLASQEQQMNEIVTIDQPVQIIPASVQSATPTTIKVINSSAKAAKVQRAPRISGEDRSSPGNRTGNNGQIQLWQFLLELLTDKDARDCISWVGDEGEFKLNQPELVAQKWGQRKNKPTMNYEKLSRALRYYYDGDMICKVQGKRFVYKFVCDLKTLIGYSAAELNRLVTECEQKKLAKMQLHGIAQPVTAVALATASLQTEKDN
The gist of the method: as §1

Another test concerns the target T3, ERG (Homo sapiens, UniProt P11308 1-479).
T3 sequence: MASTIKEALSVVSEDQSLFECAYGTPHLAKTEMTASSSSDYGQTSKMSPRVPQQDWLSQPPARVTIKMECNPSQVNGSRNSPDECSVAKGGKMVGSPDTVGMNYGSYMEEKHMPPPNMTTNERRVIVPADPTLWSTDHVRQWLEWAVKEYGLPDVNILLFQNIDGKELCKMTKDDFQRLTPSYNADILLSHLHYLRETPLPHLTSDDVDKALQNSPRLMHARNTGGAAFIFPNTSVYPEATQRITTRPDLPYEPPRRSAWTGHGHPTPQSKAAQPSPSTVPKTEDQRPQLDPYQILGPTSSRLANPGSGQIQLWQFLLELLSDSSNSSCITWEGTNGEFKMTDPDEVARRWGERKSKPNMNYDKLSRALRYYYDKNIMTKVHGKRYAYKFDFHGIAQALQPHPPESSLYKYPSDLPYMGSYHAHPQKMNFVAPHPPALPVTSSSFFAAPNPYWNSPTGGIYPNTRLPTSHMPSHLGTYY
Summed up: as §1

A further test concerns the target ELF1 (Homo sapiens, UniProt P32519 1-619). Summed up: as §1
The target in the next test is T4, EHF (Homo sapiens, UniProt Q9NZC4 1-300).
T4 sequence: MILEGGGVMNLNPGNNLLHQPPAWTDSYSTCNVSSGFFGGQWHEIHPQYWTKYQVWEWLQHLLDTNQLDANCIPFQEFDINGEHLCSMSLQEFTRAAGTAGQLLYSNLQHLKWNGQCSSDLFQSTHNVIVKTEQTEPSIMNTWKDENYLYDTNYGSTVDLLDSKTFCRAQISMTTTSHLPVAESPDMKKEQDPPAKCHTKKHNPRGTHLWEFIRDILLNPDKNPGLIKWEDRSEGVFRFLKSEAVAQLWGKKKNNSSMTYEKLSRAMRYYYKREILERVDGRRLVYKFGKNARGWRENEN
Summed up: as §1

The next test has as its target SPI1 (Homo sapiens, UniProt P17947 1-270). The gist of the method: as §1
A further test concerns the target SPIB (Homo sapiens, UniProt Q01892 1-262). The gist of the method: as §1
The target of a further test is T5, FEV (Homo sapiens, UniProt Q99581 1-238).
T5 sequence: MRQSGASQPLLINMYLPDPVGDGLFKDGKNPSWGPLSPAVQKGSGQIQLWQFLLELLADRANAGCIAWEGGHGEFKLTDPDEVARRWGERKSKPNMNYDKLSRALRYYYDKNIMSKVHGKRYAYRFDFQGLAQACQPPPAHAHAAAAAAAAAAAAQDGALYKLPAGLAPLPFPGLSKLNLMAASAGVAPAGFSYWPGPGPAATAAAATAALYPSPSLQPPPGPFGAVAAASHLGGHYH
Summed up: as §1

The next test deals with ETV5 (Homo sapiens, UniProt P41161 1-510). Summed up:
as §1

The target of the next test is ELF4 (Homo sapiens, UniProt Q99607 1-663). The gist of the method:
as §1

For a further test, the target named is T6, ELK4 (Homo sapiens, UniProt P28324-2 1-405).
T6 sequence: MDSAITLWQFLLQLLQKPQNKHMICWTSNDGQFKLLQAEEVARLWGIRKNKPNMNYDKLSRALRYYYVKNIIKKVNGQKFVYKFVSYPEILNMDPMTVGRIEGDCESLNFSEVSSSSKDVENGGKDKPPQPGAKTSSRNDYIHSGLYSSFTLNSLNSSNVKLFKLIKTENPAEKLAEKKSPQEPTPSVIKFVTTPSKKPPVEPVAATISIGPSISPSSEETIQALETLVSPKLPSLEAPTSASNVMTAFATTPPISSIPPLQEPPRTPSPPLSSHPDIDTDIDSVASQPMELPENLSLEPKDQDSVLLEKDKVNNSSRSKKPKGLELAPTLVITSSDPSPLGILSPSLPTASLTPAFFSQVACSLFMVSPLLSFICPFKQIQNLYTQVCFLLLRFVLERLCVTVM
The gist of the method: as §1

For another test, the target named is ETV1 (Homo sapiens, UniProt P50549 1-477). Summed up:
as §1

A further test deals with T7, ERF (Homo sapiens, UniProt P50548 1-548).
T7 sequence: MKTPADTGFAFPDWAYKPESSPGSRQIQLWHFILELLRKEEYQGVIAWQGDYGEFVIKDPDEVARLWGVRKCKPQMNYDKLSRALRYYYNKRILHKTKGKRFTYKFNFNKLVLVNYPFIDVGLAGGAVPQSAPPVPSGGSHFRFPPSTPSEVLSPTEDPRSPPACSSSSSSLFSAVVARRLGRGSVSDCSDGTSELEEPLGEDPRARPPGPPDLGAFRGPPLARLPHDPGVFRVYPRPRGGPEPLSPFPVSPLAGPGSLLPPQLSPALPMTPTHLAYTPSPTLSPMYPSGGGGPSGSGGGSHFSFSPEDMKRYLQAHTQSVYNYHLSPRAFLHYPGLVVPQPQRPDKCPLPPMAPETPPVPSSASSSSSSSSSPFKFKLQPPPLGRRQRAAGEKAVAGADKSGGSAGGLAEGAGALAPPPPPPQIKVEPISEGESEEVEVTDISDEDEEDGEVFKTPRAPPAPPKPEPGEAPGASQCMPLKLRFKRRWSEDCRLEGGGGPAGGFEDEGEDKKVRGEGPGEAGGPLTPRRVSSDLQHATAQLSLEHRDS
The gist of the method:
as §1

The next test has as its target T8, ETV3L (Homo sapiens, UniProt Q6ZN32 1-361).
T8 sequence: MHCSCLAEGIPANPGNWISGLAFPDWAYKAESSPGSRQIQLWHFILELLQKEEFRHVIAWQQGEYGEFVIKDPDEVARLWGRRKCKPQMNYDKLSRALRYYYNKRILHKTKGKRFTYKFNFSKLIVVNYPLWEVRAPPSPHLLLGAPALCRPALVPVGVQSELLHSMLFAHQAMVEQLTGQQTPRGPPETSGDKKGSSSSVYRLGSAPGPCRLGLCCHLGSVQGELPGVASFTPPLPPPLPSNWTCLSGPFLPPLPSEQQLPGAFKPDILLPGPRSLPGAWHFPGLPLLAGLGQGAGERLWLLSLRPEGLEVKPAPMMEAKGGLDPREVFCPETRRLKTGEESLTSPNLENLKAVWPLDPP
The gist of the method: as §1

The target of another test is T9, ETS2 (Homo sapiens, UniProt P15036 1-469).
T9 sequence: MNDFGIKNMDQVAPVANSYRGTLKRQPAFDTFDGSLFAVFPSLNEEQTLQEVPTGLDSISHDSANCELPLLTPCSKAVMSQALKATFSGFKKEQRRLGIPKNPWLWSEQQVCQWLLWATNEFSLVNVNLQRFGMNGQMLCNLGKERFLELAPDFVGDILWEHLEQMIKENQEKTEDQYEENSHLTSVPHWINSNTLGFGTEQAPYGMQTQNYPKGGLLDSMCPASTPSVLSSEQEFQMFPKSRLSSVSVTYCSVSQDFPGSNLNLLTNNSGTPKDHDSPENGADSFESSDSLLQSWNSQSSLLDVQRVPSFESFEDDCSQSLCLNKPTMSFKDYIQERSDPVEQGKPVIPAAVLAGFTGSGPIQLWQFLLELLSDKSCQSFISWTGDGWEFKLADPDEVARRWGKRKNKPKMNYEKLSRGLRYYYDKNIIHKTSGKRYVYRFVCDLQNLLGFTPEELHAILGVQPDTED
Summed up: as §1

A further test concerns the target T10, SPDEF (Homo sapiens, UniProt O95238 1-335).
T10 sequence: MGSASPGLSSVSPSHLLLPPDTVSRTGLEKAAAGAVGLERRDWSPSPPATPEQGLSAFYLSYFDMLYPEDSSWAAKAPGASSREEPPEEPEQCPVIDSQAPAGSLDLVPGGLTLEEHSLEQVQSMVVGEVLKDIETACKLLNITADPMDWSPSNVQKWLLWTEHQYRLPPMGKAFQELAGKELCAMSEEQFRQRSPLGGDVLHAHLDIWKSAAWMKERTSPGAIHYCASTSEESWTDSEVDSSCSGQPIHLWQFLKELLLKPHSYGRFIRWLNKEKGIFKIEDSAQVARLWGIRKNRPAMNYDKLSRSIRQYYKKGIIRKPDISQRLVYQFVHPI
The gist of the method: as §1

A further test deals with T11, ETV7 (Homo sapiens, UniProt Q9Y603 1-341).
T11 sequence: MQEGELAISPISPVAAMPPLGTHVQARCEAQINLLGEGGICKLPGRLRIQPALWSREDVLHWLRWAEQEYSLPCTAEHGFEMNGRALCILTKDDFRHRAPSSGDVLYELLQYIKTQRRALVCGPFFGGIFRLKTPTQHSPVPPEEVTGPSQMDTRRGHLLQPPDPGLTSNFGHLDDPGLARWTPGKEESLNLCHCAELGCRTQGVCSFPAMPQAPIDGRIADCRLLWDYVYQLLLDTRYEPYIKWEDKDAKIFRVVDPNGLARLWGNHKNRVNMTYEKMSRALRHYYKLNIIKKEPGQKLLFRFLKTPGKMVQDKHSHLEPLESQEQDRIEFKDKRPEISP
Summed up: as §1

For the next test, the target named is T12, ETV3 (Homo sapiens, UniProt P41162-2 1-143).
T12 sequence: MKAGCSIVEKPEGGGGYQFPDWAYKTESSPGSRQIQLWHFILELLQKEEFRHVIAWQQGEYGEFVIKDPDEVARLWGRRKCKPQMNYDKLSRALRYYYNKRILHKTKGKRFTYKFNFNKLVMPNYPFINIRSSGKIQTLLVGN
Summed up:
as §1

The target in a further test is ETV6 (Homo sapiens, UniProt P41212 1-452). Summed up: as §1
Chain of ETV6 (P41212 whole entry): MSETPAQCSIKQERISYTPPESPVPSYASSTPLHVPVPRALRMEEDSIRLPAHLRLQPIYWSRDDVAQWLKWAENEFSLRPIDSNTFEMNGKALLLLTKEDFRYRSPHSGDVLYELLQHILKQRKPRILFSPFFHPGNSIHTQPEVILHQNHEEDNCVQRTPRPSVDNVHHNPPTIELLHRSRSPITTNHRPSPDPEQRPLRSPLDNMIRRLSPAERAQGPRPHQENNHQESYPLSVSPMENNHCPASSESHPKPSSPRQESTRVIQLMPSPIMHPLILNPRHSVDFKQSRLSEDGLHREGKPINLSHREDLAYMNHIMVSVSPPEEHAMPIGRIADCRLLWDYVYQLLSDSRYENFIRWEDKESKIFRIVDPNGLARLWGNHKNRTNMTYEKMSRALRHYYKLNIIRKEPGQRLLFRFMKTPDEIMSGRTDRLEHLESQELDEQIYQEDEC

Chain of ELF1 (P32519 whole entry): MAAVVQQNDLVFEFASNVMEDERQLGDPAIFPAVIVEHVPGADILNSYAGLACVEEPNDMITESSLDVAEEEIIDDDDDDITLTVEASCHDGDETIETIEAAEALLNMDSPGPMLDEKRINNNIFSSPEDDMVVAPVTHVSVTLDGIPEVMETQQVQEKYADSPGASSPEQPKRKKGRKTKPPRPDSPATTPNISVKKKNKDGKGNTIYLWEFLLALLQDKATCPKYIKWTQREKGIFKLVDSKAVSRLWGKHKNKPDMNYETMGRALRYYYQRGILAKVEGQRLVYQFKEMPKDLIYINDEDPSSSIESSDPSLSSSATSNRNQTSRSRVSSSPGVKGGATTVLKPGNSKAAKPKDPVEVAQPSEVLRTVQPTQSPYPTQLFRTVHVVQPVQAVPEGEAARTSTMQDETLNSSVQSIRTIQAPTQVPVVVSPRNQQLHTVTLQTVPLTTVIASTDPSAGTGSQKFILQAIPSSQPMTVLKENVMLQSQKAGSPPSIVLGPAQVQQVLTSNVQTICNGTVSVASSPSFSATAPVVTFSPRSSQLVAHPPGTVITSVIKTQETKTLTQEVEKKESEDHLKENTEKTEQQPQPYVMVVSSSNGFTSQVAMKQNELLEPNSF
Chain of ELF4 (Q99607 whole entry): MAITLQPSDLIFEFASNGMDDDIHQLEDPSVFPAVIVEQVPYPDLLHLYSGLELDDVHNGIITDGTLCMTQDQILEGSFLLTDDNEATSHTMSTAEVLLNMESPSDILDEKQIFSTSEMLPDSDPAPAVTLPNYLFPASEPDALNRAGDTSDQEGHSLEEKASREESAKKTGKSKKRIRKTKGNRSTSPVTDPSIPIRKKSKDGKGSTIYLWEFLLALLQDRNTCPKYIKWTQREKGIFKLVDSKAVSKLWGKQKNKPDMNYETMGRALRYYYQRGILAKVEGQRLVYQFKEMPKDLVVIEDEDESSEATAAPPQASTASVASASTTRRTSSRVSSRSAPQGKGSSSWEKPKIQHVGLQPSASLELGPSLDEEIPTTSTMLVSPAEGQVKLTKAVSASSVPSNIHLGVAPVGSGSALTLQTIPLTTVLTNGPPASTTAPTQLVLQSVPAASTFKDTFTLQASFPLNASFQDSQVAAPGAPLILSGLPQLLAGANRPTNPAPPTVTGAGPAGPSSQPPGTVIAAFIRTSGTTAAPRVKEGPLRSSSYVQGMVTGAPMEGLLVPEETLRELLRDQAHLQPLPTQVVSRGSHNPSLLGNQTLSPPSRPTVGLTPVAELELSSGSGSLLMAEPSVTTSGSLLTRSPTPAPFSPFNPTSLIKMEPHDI
Chain of ETV1 (P50549 whole entry): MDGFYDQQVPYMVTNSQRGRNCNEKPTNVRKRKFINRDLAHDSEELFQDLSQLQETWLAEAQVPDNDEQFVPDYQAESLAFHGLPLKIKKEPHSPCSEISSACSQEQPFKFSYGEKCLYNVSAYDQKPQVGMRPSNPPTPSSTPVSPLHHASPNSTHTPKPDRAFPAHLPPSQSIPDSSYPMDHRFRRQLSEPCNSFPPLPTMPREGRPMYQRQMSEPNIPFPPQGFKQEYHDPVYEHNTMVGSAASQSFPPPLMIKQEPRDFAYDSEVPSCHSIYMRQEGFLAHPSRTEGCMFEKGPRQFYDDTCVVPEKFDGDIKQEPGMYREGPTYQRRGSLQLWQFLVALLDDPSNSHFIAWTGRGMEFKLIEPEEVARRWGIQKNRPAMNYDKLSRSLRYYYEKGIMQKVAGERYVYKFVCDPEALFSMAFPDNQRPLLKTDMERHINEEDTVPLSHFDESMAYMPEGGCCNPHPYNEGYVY
Chain of ETV5 (P41161 whole entry): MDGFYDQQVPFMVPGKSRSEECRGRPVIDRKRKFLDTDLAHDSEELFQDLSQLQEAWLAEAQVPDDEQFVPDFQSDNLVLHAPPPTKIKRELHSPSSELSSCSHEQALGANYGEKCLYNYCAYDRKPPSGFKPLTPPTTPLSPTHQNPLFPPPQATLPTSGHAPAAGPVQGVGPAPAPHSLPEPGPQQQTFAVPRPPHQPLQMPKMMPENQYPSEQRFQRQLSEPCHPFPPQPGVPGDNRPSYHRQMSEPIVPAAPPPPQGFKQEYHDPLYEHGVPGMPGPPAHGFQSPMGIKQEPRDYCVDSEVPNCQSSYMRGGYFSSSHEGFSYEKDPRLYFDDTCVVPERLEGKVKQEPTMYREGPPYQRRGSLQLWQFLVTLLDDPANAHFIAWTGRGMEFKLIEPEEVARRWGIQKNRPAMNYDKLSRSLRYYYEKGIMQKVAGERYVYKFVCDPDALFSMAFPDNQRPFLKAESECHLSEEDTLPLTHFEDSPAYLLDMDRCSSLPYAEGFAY
Chain of SPIB (Q01892 whole entry): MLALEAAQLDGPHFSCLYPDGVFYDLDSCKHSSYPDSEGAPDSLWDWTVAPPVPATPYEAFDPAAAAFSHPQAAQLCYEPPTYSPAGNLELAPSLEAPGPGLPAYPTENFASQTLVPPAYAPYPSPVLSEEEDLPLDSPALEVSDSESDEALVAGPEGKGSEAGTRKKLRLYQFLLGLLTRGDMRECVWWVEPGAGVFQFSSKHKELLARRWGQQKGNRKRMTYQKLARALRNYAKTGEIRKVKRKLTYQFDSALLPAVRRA

Consider ATAATG, for which the binding signal was 1.1 fold enrichment (6-mer frequency, TF over GST control) with ELK1; 1.06 fold enrichment (6-mer frequency, TF over GST control) in the test with GABPA; 1.03 fold enrichment (6-mer frequency, TF over GST control) with ERG; 1.11 fold enrichment (6-mer frequency, TF over GST control) in the test with ELF1; 1.14 fold enrichment (6-mer frequency, TF over GST control) with EHF; 1.07 fold enrichment (6-mer frequency, TF over GST control) with SPI1. Besides, the binding signal with SPIB is 1.19 fold enrichment (6-mer frequency, TF over GST control); with FEV, 1.08 fold enrichment (6-mer frequency, TF over GST control); with ETV5, 1.09 fold enrichment (6-mer frequency, TF over GST control); with ELF4, 1.06 fold enrichment (6-mer frequency, TF over GST control); in the test with ELK4 it was 1.16 fold enrichment (6-mer frequency, TF over GST control); with ETV1 it was 1.16 fold enrichment (6-mer frequency, TF over GST control). Further, the binding signal in the test with ERF is 1.09 fold enrichment (6-mer frequency, TF over GST control); with ETV3L, 1.2 fold enrichment (6-mer frequency, TF over GST control); with ETS2, 1.14 fold enrichment (6-mer frequency, TF over GST control); with SPDEF, 1.06 fold enrichment (6-mer frequency, TF over GST control); with ETV7, 1.01 fold enrichment (6-mer frequency, TF over GST control); in the test with ETV3, 1.09 fold enrichment (6-mer frequency, TF over GST control). The binding signal with ETV6 is 1.09 fold enrichment (6-mer frequency, TF over GST control).

Source of the values: PMC7862700, “An all-to-all approach to the identification of sequence-specific readers for epigenetic DNA modifications on cytosine”.
